Here are results for 36 molecules from PubChem BioAssay (NCATS).

Results filed as inconclusive are left out. The source made the active and inactive calls. The call rests on the fitted dose curve; in most records, active means well fitted cell-killing curve with a large enough effect; inconclusive means small, poorly fitted or top-dose-only effect, or effect the other way; inactive means flat fitted curve, though single readings scatter.
On the % scale 0 is the no-effect control and ±100 the full control effect; potency means the concentration at half of the fitted maximal effect.

In the assay the test system is Tov-21-G. The assay can be described thus: Primary qHTS to identify gynecologic anti-cancer compounds using libraries of approved drugs and bioactive compounds (AID 1345084). Further: nearly all actives have a fitted effect of over 55% in size. As to conditions: Gynecologic cancer cell panel viability, ATPlite luminescence, 48 h; series mostly up to 57.5 µM; activity change, negative = cytotoxicity: at the top concentration. In outline:
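Cytotoxicity screen measuring ATP content by luciferase luminescence. Each compound is applied at five concentrations for 48 h at 37 C with 5% CO2.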
For `C=CC(=O)Nc1ccc2ncnc(Nc3cccc(Br)c3)c2c1`, the Potency is 10 µM (active).

Regarding `C/C=C/C=C/C=C/C(=O)O[C@@H]1C=C(CO)C(O)(C(=O)OC)[C@@]2(C)CCCC(C)(C)C12` (stereo partly specified), the “activity change, negative = cytotoxicity” value is 3.96% [at 25.3 µM] (inactive).

As for `CC(=O)Nc1cccc(Nc2ncnc(N3CCC(OCc4ccc(OC(F)(F)F)cc4)CC3)n2)c1C`, the “activity change, negative = cytotoxicity” value was -18.6% (inactive).

Regarding `Cn1nc(C(C)(C)C)cc1C(=O)N[C@@H](Cc1cccc(Cl)c1)C(=O)NCC#N`, the “activity change, negative = cytotoxicity” value is 9.76% (inactive).

`CC(=O)N1CCN(CCOc2ccc(C3CCN(C4=Nn5c(nnc5C(F)(F)F)CC4)CC3)cc2)CC1`: the “activity change, negative = cytotoxicity” value was -17.9% (inactive).

Take `CCCOc1ccc(CCc2nc3cc(-c4c(C)noc4C)ccc3n2CCN2CCOCC2)cc1`: the “activity change, negative = cytotoxicity” value is -3.62% (inactive).

As for `CCC(C)C(=O)O[C@H]1[C@H](O)[C@@]2(COC(C)=O)C(CC1(C)C)C1=CCC3[C@@]4(C)CC[C@H](O[C@@H]5O[C@H](C(=O)O)[C@@H](O)[C@H](O)[C@H]5O)[C@@](C)(CO)C4CC[C@@]3(C)[C@]1(C)C[C@@H]2O` (stereo partly specified), the activity change, negative = cytotoxicity was 17.2% [at 11.6 µM] (inactive).

For the molecule `COC1CCN(c2cccc(-c3cc(NC(C)=O)nc(-n4nc(C)cc4C)n3)n2)CC1`, the “activity change, negative = cytotoxicity” value is -22.4% (inactive).

`O=C(Nc1ccccc1)N1CCN(c2nc(-c3ccccc3)ns2)CC1`: the “activity change, negative = cytotoxicity” value is -0.348% (inactive).

On to `O=C(NNc1nc2cc(F)ccc2n2cccc12)c1cnccn1`, for which the Potency was 8.91 µM (active).

Turning to `COc1cc2c(cc1NS(=O)(=O)c1ccc(Br)cc1C)n(C)c(=O)n2C`, the “activity change, negative = cytotoxicity” value is 1.07% (inactive).

Regarding `Cn1c(CO)c(-c2ccccc2)c2cc([N+](=O)[O-])ccc21`, the “activity change, negative = cytotoxicity” value was 3.6% (inactive).

As for `CC(C)(C)Sc1c(CC(C)(C)C(=O)O)n(Cc2ccc(Cl)cc2)c2ccc(OCc3ccc4ccccc4n3)cc12`, the “activity change, negative = cytotoxicity” value is 22% (inactive).

As to `Cc1cc(CS(=O)(=O)c2ccccc2)cc(OCc2ccc(CN3CCCC3CO)cc2)c1` (stereo unspecified), the “activity change, negative = cytotoxicity” value was -0.196% (inactive).

On to `O=C(c1ccc(F)cc1)N1CCCC(c2nc(-c3ccc(F)cc3)no2)C1` (stereo unspecified), for which the “activity change, negative = cytotoxicity” value was 1.31% (inactive).

For `CN1CCC(c2cn(C)c3ccc(OS(=O)(=O)c4c(F)cccc4F)cc23)CC1`, the “activity change, negative = cytotoxicity” value was -5.23% (inactive).

On to `CC(CCC1(O)OC2CC3C4CC=C5CC(O[C@@H]6O[C@H](CO)[C@@H](O[C@@H]7O[C@@H](C)[C@H](O)[C@@H](O)[C@H]7O)[C@H](O)[C@H]6O[C@@H]6O[C@@H](C)[C@H](O)[C@@H](O)[C@H]6O)CCC5(C)C4CCC3(C)C2C1C)CO[C@@H]1O[C@H](CO)[C@@H](O)[C@H](O)[C@H]1O` (stereo partly specified), for which the activity change, negative = cytotoxicity was -14.2% [at 11.6 µM] (inactive).

As to `CC(C)(N)c1ncc(-c2ccc(OC(F)(F)F)cc2)[nH]1`, the “activity change, negative = cytotoxicity” value was -4.09% (inactive).

Consider `CC(=O)OC1CCC2(C)C(CCC3(C)C2CC=C2C4C(C)C(C)CCC4(C)CCC23C)C1(C)C(=O)O` (stereo unspecified), for which the “activity change, negative = cytotoxicity” value is -0.223% [at 25.3 µM] (inactive).

For `COc1cc2nc(C3CC3)nc(N3CCN(c4ccccc4OC)CC3)c2cc1OC`, the “activity change, negative = cytotoxicity” value is -11.7% (inactive).

As to `Cc1nc(Nc2cnn(C3CCNCC3)c2)nc2c1N(C)C(=O)c1cc3ccccc3cc1N2C`, the “activity change, negative = cytotoxicity” value was -14% (inactive).

As to `Cc1cc(-c2nc(-c3ccc(OC(F)(F)F)cc3)no2)nn1Cc1ccnc(N2CCN(C3CC3)CC2)c1`, the “activity change, negative = cytotoxicity” value was -12.4% (inactive).

Take `Cc1[nH]c2ccccc2c1CCNCc1ccc(/C=C/C(=O)NO)cc1`: the Potency is 0.708 µM (active).

Regarding `CCOc1cccc(NC(=O)c2ccc(N3CCCC3)c(C(F)(F)F)c2)c1`, the “activity change, negative = cytotoxicity” value was -14.5% (inactive).

On to `COCC(c1ccc(C(F)(F)F)cc1)N1CCN(C2(C)CCN(C(=O)c3c(C)ncnc3C)CC2)CC1C` (stereo unspecified), for which the “activity change, negative = cytotoxicity” value is 7.99% (inactive).

Take `CC(C)(C)[C@H](NC(=O)c1ccc(N)c(Cl)c1)C(=O)N1CCC[C@H]1C(=O)N[C@H](C#N)CC(=O)O`: the “activity change, negative = cytotoxicity” value is -4.25% (inactive).

`CC(O)(C(=O)C1CC1(CO)COC1OC(CO)C(O)C(O)C1O)C1C(O)CC2C3CC=C4CC(O)CC(O)C4(C)C3C(O)CC21C` (stereo unspecified): the Potency was 0.562 µM (active).

As for `O=C(NCCCNc1nc(Nc2cccc(CN3CCOCC3)c2)ncc1C1CC1)C1CCC1`, the Potency is 15.8 µM (active).

As to `O=C1Nc2nc(-c3c(O)cccc3OCC3CC3)cc([C@@H]3CCCNC3)c2CO1`, the Potency was 14.1 µM (active).

In the case of `CN1CCN(Cc2ccc(NC(=O)Cc3ccc(Oc4cc(NC(=O)C5CC5)ncn4)cc3)cc2C(F)(F)F)CC1`, the Potency is 6.31 µM (active).

`COc1cccc(-c2cc(F)ccc2C2Cc3nc(N)nc(C)c3C(=O)N2)n1` (stereo unspecified): the Potency is 0.282 µM (active).

For `CN(C)C(CCOc1cccc2ccccc12)c1ccccc1` (stereo unspecified), the “activity change, negative = cytotoxicity” value is -17.4% (inactive).

Regarding `CC(C)(O)c1ccc2c(c1)ncn2-c1cccc(-c2ccccc2C#N)c1`, the “activity change, negative = cytotoxicity” value is 20.6% (inactive).

With `Fc1ccc2[nH]ccc2c1-c1nc(N2CCOCC2)c2sc(CN3CCN(CC4CC4)CC3)cc2n1`, the “activity change, negative = cytotoxicity” value is -26.1% (inactive).

On to `O=C(N[C@H]1CCC[C@H](CO)C1)C1CCN(c2nc3cc(Cl)c(-c4ccc(Cl)cc4)cc3o2)CC1`, for which the “activity change, negative = cytotoxicity” value was 6.83% (inactive).

For `Nc1cccc(CNC(=O)c2ccc(Oc3ccc(OCc4cccc(F)c4)cc3)nc2)c1`, the “activity change, negative = cytotoxicity” value was -1.27% (inactive).
